{"source": "the supplement of paper PMC11219838", "data": [{"tested_on": "Caenorhabditis elegans L1 (N2)", "experiment": "survival and reproduction score of C. elegans L1 (0: 0-10 living worms, 1: 11-20, 2: 21-50, 3: >50, 4: overgrown) (score 0-4); higher = more worms, less nematicidal, active = 1 or less; extreme values may be limits of the assay", "conditions": "60 µM; 6 days; temperature: 20 °C", "method_in_brief": "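Each 96-well well received about 20 synchronized N2 L1 worms of C. elegans, E. coli HB101 and liquid NGM, plus compound pinned to 60 µM final (0.6% v/v DMSO). Sealed plates were incubated with shaking at 200 rpm, 20 °C, for 6 days. Survival and reproduction were rated under a dissection microscope as an ordinal score of living worms per well, averaged across biological replicates. The scale spanned 0 (0–10 worms) to 4 (overgrown, starved), and there were two replicates.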", "values": [{"compound": "COC(=O)c1ccc(CSc2nnc(-c3ccncc3)o2)cc1", "survival and reproduction score": "4 (inactive)"}, {"compound": "Clc1cccc(-c2nc(-c3ccncc3)no2)c1", "survival and reproduction score": "0 (active)"}, {"compound": "CC(=O)Nc1cccc(-c2nnc(SCc3ccc(F)cc3)o2)c1", "survival and reproduction score": "4 (inactive)"}, {"compound": "COc1ccc(-c2nc(-c3ccc(C(F)(F)F)cc3)no2)cc1", "survival and reproduction score": "4 (inactive)"}, {"compound": "Fc1ccccc1OCc1nc(-c2ccc(Cl)cc2)no1", "survival and reproduction score": "4 (inactive)"}, {"compound": "Cc1ccc(-c2nc(-c3ccccc3)no2)cc1Cl", "survival and reproduction score": "3 (inactive)"}, {"compound": "CCCOc1ccc(-c2ccc(-c3nc(-c4ccccn4)no3)cc2)cc1", "survival and reproduction score": "4 (inactive)"}, {"compound": "COc1ccccc1OCc1nc(-c2cccc(Br)c2)no1", "survival and reproduction score": "4 (inactive)"}, {"compound": "COC(=O)c1ccc(Cl)c(NC(=O)CSc2nnc(-c3ccc(Cl)cc3)o2)c1", "survival and reproduction score": "4 (inactive)"}, {"compound": "Cc1ccc(-c2nc(-c3ccccc3)no2)cc1", "survival and reproduction score": "0.5 (active)"}, {"compound": "Cc1cc(OCc2nc(-c3cccnc3)no2)cc(C)c1Br", "survival and reproduction score": "4 (inactive)"}, {"compound": "COc1ccccc1OCc1nc(-c2ccc(Cl)cc2)no1", "survival and reproduction score": "4 (inactive)"}, {"compound": "c1ccc(OCc2nc(-c3cccs3)no2)cc1", "survival and reproduction score": "0 (active)"}, {"compound": "Cc1cccc(OC(C)c2nc(-c3ccncc3)no2)c1", "note": "(stereo not drawn)", "survival and reproduction score": "4 (inactive)"}, {"compound": "Brc1ccccc1-c1nc(-c2ccc3c(c2)OCO3)no1", "survival and reproduction score": "4 (inactive)"}, {"compound": "Cc1ccccc1-c1nc(-c2ccc3c(c2)OCO3)no1", "survival and reproduction score": "2.5 (inactive)"}, {"compound": "Cc1ccccc1-c1noc(COc2ccccc2)n1", "survival and reproduction score": "4 (inactive)"}, {"compound": "Cc1cc(OCc2nc(-c3ccccc3)no2)ccc1Br", "survival and reproduction score": "4 (inactive)"}, {"compound": "c1coc(-c2nc(-c3cccs3)no2)c1", "survival and reproduction score": "0 (active)"}, {"compound": "COc1ccccc1NC(=O)c1ccccc1-c1nc(-c2ccc(Cl)cc2)no1", "survival and reproduction score": "4 (inactive)"}, {"compound": "Brc1ccc(OCc2nc(-c3cccs3)no2)cc1", "survival and reproduction score": "4 (inactive)"}, {"compound": "O=C(CSc1nnc(-c2ccccc2)o1)Nc1ccc(F)cc1F", "survival and reproduction score": "4 (inactive)"}, {"compound": "Cc1cccc(-c2noc(-c3ccc(C)c(Cl)c3)n2)c1", "survival and reproduction score": "4 (inactive)"}, {"compound": "CCn1c(SCc2ccc(OC)cc2)nnc1-c1ccco1", "survival and reproduction score": "4 (inactive)"}, {"compound": "Fc1ccc(OCc2nc(-c3ccc(Cl)cc3)no2)cc1", "survival and reproduction score": "4 (inactive)"}, {"compound": "Cc1ccc(OCc2nc(-c3ccc(Br)o3)no2)cc1C", "survival and reproduction score": "4 (inactive)"}, {"compound": "CCC(=O)Nc1ccccc1-c1nc(-c2cccnc2)no1", "survival and reproduction score": "4 (inactive)"}, {"compound": "COc1ccccc1NC(=O)CSc1nnc(-c2ccc(Cl)cc2)o1", "survival and reproduction score": "4 (inactive)"}, {"compound": "Cc1ccc(-c2noc(COc3ccccc3Cl)n2)cc1", "survival and reproduction score": "4 (inactive)"}, {"compound": "Cc1ccc(OCc2nc(-c3ccccc3)no2)c(Br)c1", "survival and reproduction score": "4 (inactive)"}, {"compound": "CC(Sc1nnc(-c2ccccc2)o1)C(=O)Nc1nccs1", "note": "(stereo not drawn)", "survival and reproduction score": "4 (inactive)"}, {"compound": "Cc1ccc(-c2noc(-c3ccc(C)cc3Cl)n2)cc1", "survival and reproduction score": "4 (inactive)"}, {"compound": "Cc1ccccc1-c1nnc(SCC(=O)Nc2cc(C(F)(F)F)ccc2N2CCOCC2)o1", "survival and reproduction score": "4 (inactive)"}, {"compound": "COc1ccc(OCc2nc(-c3ccccc3)no2)cc1", "survival and reproduction score": "4 (inactive)"}, {"compound": "Clc1ccc(OCc2nc(-c3cccnc3)no2)c(Cl)c1", "survival and reproduction score": "4 (inactive)"}, {"compound": "COc1ccc(Cl)cc1NC(=O)CSc1nnc(-c2ccncc2)o1", "survival and reproduction score": "4 (inactive)"}, {"compound": "CCCCCSc1nnc(-c2ccc(Cl)cc2Cl)o1", "survival and reproduction score": "2 (inactive)"}, {"compound": "CC(=O)Nc1ccc(NC(=O)c2ccccc2-c2nc(-c3cccc(C)c3)no2)cc1", "survival and reproduction score": "4 (inactive)"}]}]}
